The values that follow come from PubChem BioAssay (NCI).

The panel holds about 79,000 compounds, 15% with a hit somewhere; the sample as a whole holds those more often. Unmarked numbers belong to inactive results. Activity calls are given as the source filed them. Cut-off read from the data, not from the text of the source: active = growth inhibition above about 70%; inactive = the rest.

Test [1] in a line: NCI Yeast Anticancer Drug Screen. Data for the rad50 strain (AID 155).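 Note: 0% = growth of vehicle-only cultures of the same strain.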 The settings on record: S. cerevisiae rad50 strain growth inhibition, stronger effect = higher value. The method, boiled down:
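Inhibition values express reduced yeast growth in compound-treated cultures relative to vehicle-treated controls.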

Test [2] in a line: NCI Yeast Anticancer Drug Screen. Data for the mec2-1 strain (AID 157). The settings on record: S. cerevisiae mec2-1 strain, stronger effect = higher value. The method, boiled down: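 Cells of the genetically defined mec2-1 yeast strain are incubated with test compound. Inhibition of growth is calculated against vehicle-treated controls.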
The nature of test [3]: NCI Yeast Anticancer Drug Screen. Data for the sgs1 mgt1 strain (AID 161).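 Note: 0% = growth of cultures given vehicle only.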 The settings on record: S. cerevisiae sgs1 mgt1 strain, stronger effect = higher value. The method, boiled down:
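Genetically altered yeast, compound exposure, growth inhibition relative to vehicle.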

A short description of test [4]: NCI Yeast Anticancer Drug Screen. Data for the cln2 rad14 strain (AID 165).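 Note: 0% = growth equal to vehicle treated cultures.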 As to conditions: S. cerevisiae cln2 rad14 strain, stronger effect = higher value. The method, boiled down: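 The screen exposed genetically defined yeast (cln2 rad14) to test compounds and scored growth inhibition relative to vehicle-treated controls.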
A short description of test [5]: NCI Yeast Anticancer Drug Screen. Data for the bub3 strain (AID 167). The settings on record: S. cerevisiae bub3 mutant strain, stronger effect = higher value. The method, boiled down: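 Steps: expose the mutant yeast strain to compound; grow alongside vehicle-treated cultures; measure growth; express inhibition against the vehicle cultures.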
A short description of test [6]: NCI Yeast Anticancer Drug Screen. Data for the mlh1 rad18 strain (AID 175). As to conditions: S. cerevisiae mlh1 rad18 strain growth inhibition, stronger effect = higher value. The essentials: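 Compound-treated yeast growth, normalised to vehicle controls. Strain bears defined DNA repair mutations.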
Setting [7] is: at 5.0 µM (retest, dose inferred, filed as 0.5).
The mark [8] stands for this setting: at 50.0 µM (retest, dose inferred, filed as 5.0).

As for `CCCCNCCCNCCCNC(=O)c1csc(-c2csc(CCNC(=O)C(NC(=O)C(C)C(O)C(C)NC(=O)C(NC(=O)c3nc(C(CC(N)=O)NCC(N)C(N)=O)nc(N)c3C)C(OC3OC(CO)C(O)C(O)C3OC3OC(CO)C(O)C(OC(N)=O)C3O)c3cnc[nH]3)C(C)O)n2)n1` (stereo not given), the growth inhibition in test [1] (setting [7]) was 97% (active); in test [1] (setting [8]), 99% (active); in test [1] (at 50.0 µM) it was 93% (active); in test [2] (setting [7]), 98% (active); in test [2] (setting [8]), 99% (active); in test [2] (at 50.0 µM) it was 93.8% (active). Besides, the growth inhibition was 96% (active) in test [3] (setting [7]); 98% (active) in test [3] (setting [8]); 94% (active) in test [3] (at 50.0 µM); 95% (active) in test [4] (setting [7]); 94% (active) in test [4] (setting [8]); 91.9% (active) in test [4] (at 50.0 µM). Besides, the growth inhibition in test [5] (setting [7]) was 97% (active); in test [5] (setting [8]), 98% (active); in test [5] (at 50.0 µM) it was 93.9% (active); in test [6] (setting [7]), 98% (active); in test [6] (setting [8]), 99% (active); in test [6] (at 50.0 µM), 92.7% (active).
For the compound `CSC(SC)=C1C(=O)NC(Cc2ccccc2)C1=O` (stereo not given), the growth inhibition in test [1] (setting [7]) was 6%; in test [1] (setting [8]), 50%; in test [1] (at 50.0 µM) it was 80.1% (active); in test [2] (setting [7]) it was 1%; in test [2] (setting [8]) it was 35%; in test [2] (at 50.0 µM), 36.1%. The growth inhibition was 0% in test [3] (setting [7]); 66% in test [3] (setting [8]); 71.8% (active) in test [3] (at 50.0 µM); 2% in test [4] (setting [7]); 24% in test [4] (setting [8]); 37.5% in test [4] (at 50.0 µM). For the same compound, the growth inhibition was 1% in test [5] (setting [7]); 34% in test [5] (setting [8]); 50.3% in test [5] (at 50.0 µM); 5% in test [6] (setting [7]); 68% in test [6] (setting [8]); 83% (active) in test [6] (at 50.0 µM).
With `CC1SC2(C(=O)Nc3ccc([N+](=O)[O-])cc32)N(c2ccc(Cl)cc2)C1=O` (stereo not given), the growth inhibition in test [1] (setting [7]) was 7%; in test [1] (setting [8]), 97% (active); in test [1] (at 50.0 µM), 95.6% (active); in test [2] (setting [7]), -2%; in test [2] (setting [8]) it was 97% (active); in test [2] (at 50.0 µM), 95.7% (active). Moreover, the growth inhibition in test [3] (setting [7]) is -1%; in test [3] (setting [8]) it was 98% (active); in test [3] (at 50.0 µM), 79.2% (active); in test [4] (setting [7]), -1%; in test [4] (setting [8]), 97% (active); in test [4] (at 50.0 µM), 81.7% (active). Moreover, the growth inhibition was 12% in test [5] (setting [7]); 98% (active) in test [5] (setting [8]); 96.2% (active) in test [5] (at 50.0 µM); 6% in test [6] (setting [7]); 98% (active) in test [6] (setting [8]); 93.5% (active) in test [6] (at 50.0 µM).
Turning to `O=C1NC(=O)c2cccc3cccc1c23`, the growth inhibition was 20% in test [1] (setting [7]); 68% in test [1] (setting [8]); 88.4% (active) in test [1] (at 50.0 µM); 7% in test [2] (setting [7]); 25% in test [2] (setting [8]); 52.6% in test [2] (at 50.0 µM). In addition, the growth inhibition in test [3] (setting [7]) is 4%; in test [3] (setting [8]) it was 37%; in test [3] (at 50.0 µM), 80.3% (active); in test [4] (setting [7]), -5%; in test [4] (setting [8]), 20%; in test [4] (at 50.0 µM), 64.5%. Also, the growth inhibition was 3% in test [5] (setting [7]); 22% in test [5] (setting [8]); 63.1% in test [5] (at 50.0 µM); 7% in test [6] (setting [7]); 55% in test [6] (setting [8]); 84.5% (active) in test [6] (at 50.0 µM).
Take `COc1ccc2c(c1)O[C@H]1c3ccc(O)cc3OC[C@@H]21`: the growth inhibition is 1% in test [1] (setting [7]); 35% in test [1] (setting [8]); 72.7% (active) in test [1] (at 50.0 µM); 8% in test [2] (setting [7]); 36% in test [2] (setting [8]); 69.5% in test [2] (at 50.0 µM). Moreover, the growth inhibition in test [3] (setting [7]) was -2%; in test [3] (setting [8]) it was 41%; in test [3] (at 50.0 µM) it was 68%; in test [4] (setting [7]) it was 3%; in test [4] (setting [8]), 16%; in test [4] (at 50.0 µM), 50.3%. Further, the growth inhibition in test [5] (setting [7]) was 5%; in test [5] (setting [8]) it was 41%; in test [5] (at 50.0 µM), 74.2% (active); in test [6] (setting [7]) it was 1%; in test [6] (setting [8]), 53%; in test [6] (at 50.0 µM), 84% (active).
`CCC[CH2][Sn]([CH2]CCC)([O]C(=O)c1cc(F)ccc1F)[O][Sn]([CH2]CCC)([CH2]CCC)[O]C(=O)c1cc(F)ccc1F`: the growth inhibition is 83% (active) in test [1] (setting [7]); 94% (active) in test [1] (setting [8]); 65.3% in test [1] (at 50.0 µM); 87% (active) in test [2] (setting [7]); 97% (active) in test [2] (setting [8]); 69.3% in test [2] (at 50.0 µM). In addition, the growth inhibition was 85% (active) in test [3] (setting [7]); 96% (active) in test [3] (setting [8]); 63.2% in test [3] (at 50.0 µM); 74% (active) in test [4] (setting [7]); 90% (active) in test [4] (setting [8]); 57.5% in test [4] (at 50.0 µM). In addition, the growth inhibition in test [5] (setting [7]) is 93% (active); in test [5] (setting [8]), 97% (active); in test [5] (at 50.0 µM) it was 81% (active); in test [6] (setting [7]), 89% (active); in test [6] (setting [8]), 96% (active); in test [6] (at 50.0 µM), 85.9% (active).
On to `CC(C)/C(Cl)=N/OC(=O)Nc1ccc(OC(F)(F)F)cc1`, for which the growth inhibition in test [1] (setting [7]) is 2%; in test [1] (setting [8]), 98% (active); in test [1] (at 50.0 µM), 81% (active); in test [2] (setting [7]) it was -30%; in test [2] (setting [8]) it was 98% (active); in test [2] (at 50.0 µM) it was 88.3% (active). Also, the growth inhibition in test [3] (setting [7]) is 39%; in test [3] (setting [8]) it was 98% (active); in test [3] (at 50.0 µM), 83.5% (active); in test [4] (setting [7]), -7%; in test [4] (setting [8]), 97% (active); in test [4] (at 50.0 µM) it was 76.2% (active). In addition, the growth inhibition was -27% in test [5] (setting [7]); 98% (active) in test [5] (setting [8]); 85.5% (active) in test [5] (at 50.0 µM); -7% in test [6] (setting [7]); 97% (active) in test [6] (setting [8]); 77.1% (active) in test [6] (at 50.0 µM).
For the compound `OCCSCc1cc(Cl)cc(Cl)c1O`, the growth inhibition in test [1] (setting [7]) is 7%; in test [1] (setting [8]), 76% (active); in test [1] (at 50.0 µM), 56%; in test [2] (setting [7]) it was -12%; in test [2] (setting [8]), 60%; in test [2] (at 50.0 µM), 48.2%. For the same compound, the growth inhibition in test [3] (setting [7]) was -6%; in test [3] (setting [8]), 90% (active); in test [3] (at 50.0 µM), 78.7% (active); in test [4] (setting [7]), -10%; in test [4] (setting [8]), 44%; in test [4] (at 50.0 µM) it was 44.4%. The growth inhibition in test [5] (setting [7]) was -6%; in test [5] (setting [8]) it was 77% (active); in test [5] (at 50.0 µM), 78% (active); in test [6] (setting [7]), 0%; in test [6] (setting [8]) it was 91% (active); in test [6] (at 50.0 µM), 78.8% (active).
Take `Cc1nc2ccc3c(ccc4nc(C)c(N=Nc5ccc(C(=N)N)cc5)c(O)c43)c2c(O)c1N=Nc1ccc(C(=N)N)cc1`: the growth inhibition is 5% in test [1] (setting [7]); 89% (active) in test [1] (setting [8]); 93.8% (active) in test [1] (at 50.0 µM); 0% in test [2] (setting [7]); 95% (active) in test [2] (setting [8]); 95.6% (active) in test [2] (at 50.0 µM). Also, the growth inhibition in test [3] (setting [7]) was -1%; in test [3] (setting [8]), 70% (active); in test [3] (at 50.0 µM), 85.2% (active); in test [4] (setting [7]), -4%; in test [4] (setting [8]), 81% (active); in test [4] (at 50.0 µM), 87% (active). In addition, the growth inhibition in test [5] (setting [7]) was -6%; in test [5] (setting [8]), 58%; in test [5] (at 50.0 µM) it was 93.3% (active); in test [6] (setting [7]), 2%; in test [6] (setting [8]) it was 77% (active); in test [6] (at 50.0 µM), 90.7% (active).
With `O=C(Nc1ccccc1)OCCN=C1c2ccccc2CCc2ccccc21`, the growth inhibition in test [1] (setting [7]) is 4%; in test [1] (setting [8]) it was 95% (active); in test [1] (at 50.0 µM), 66.1%; in test [2] (setting [7]), -35%; in test [2] (setting [8]), 96% (active); in test [2] (at 50.0 µM), 76.2% (active). In addition, the growth inhibition in test [3] (setting [7]) is -27%; in test [3] (setting [8]), 95% (active); in test [3] (at 50.0 µM), 81.7% (active); in test [4] (setting [7]), -30%; in test [4] (setting [8]), 94% (active); in test [4] (at 50.0 µM), 84% (active). Also, the growth inhibition in test [5] (setting [7]) is -30%; in test [5] (setting [8]), 96% (active); in test [5] (at 50.0 µM), 83.9% (active); in test [6] (setting [7]), -22%; in test [6] (setting [8]), 95% (active); in test [6] (at 50.0 µM), 88.8% (active).
